Assay results taken from PMC7862700, “An all-to-all approach to the identification of sequence-specific readers for epigenetic DNA modifications on cytosine”.

Tests used:
Assay in all cases: DAPPL (digital affinity profiling via proximity ligation, sequencing); 10 mM Tris-HCl pH 7.5, 50 mM NaCl, 1 mM DTT, 4% glycerol, room temperature, 30 min; GST-TFs on glutathione beads, 16-mer random dsDNA library, 0.1% formaldehyde crosslink after washing; high values mean tight binding
FEV = molecular target: T1, FEV (Homo sapiens, UniProt Q99581 1-238); settings: protein: recombinant; tags: N-terminal GST; dsDNA, one strand shown
T1 sequence: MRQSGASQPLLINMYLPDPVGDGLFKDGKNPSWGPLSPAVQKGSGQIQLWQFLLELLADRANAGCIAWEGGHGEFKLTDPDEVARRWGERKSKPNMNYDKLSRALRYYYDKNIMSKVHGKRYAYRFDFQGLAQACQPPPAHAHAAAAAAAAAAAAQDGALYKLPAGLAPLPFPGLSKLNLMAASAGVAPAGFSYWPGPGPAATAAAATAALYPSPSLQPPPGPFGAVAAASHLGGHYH
In short: (§1)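 After expression in yeast as GST fusions, human transcription factors were bound to glutathione beads, DNA-barcoded and mixed with a tag-only sample. The pools were incubated with 200 nmole of a 16-mer random double-stranded DNA library in Tris/NaCl/DTT/glycerol buffer (30 min, room temperature), washed and crosslinked with 0.1% formaldehyde. Proximity ligation with BsaI/T4 ligase ran for 1 h at 37 °C, before PCR amplification and sequencing on an Illumina NextSeq500. Binding signal is a hexamer's read frequency for a factor divided by its frequency for the tag-only sample.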

ETV5 = ETV5 (Homo sapiens, UniProt P41161 1-510); settings: protein: recombinant; tags: N-terminal GST; dsDNA, one strand shown
In short: as §1

HSF1 = HSF1 (Homo sapiens, UniProt Q00613 1-529); settings: protein: recombinant; tags: N-terminal GST; chain copies: 3; dsDNA, one strand shown
In short: as §1

SPIC = molecular target: T2, SPIC (Homo sapiens, UniProt Q8N5J4 1-248); settings: protein: recombinant; tags: N-terminal GST; dsDNA, one strand shown
T2 sequence: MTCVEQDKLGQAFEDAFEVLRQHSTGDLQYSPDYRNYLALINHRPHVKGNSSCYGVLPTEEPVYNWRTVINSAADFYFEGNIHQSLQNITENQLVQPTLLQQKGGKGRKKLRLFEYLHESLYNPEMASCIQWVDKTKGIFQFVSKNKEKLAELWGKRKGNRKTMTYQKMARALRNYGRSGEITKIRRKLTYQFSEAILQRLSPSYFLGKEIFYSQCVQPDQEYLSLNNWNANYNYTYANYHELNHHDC
In short: as §1

ELF4 = ELF4 (Homo sapiens, UniProt Q99607 1-663); settings: protein: recombinant; tags: N-terminal GST; dsDNA, one strand shown
In short: as §1

ELK4 = molecular target: T3, ELK4 (Homo sapiens, UniProt P28324-2 1-405); settings: protein: recombinant; tags: N-terminal GST; dsDNA, one strand shown
T3 sequence: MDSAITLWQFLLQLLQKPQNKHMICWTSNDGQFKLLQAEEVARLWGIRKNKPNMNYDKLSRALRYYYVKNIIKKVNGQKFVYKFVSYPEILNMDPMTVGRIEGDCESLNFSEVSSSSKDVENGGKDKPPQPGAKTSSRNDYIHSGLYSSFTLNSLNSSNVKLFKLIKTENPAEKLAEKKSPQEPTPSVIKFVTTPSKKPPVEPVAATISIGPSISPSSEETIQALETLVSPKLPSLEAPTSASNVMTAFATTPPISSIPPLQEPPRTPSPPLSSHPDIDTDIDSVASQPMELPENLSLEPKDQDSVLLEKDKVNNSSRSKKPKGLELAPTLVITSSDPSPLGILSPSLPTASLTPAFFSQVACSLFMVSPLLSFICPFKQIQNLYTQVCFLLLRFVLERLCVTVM
In short: as §1

ETV2 = molecular target: T4, ETV2 (Homo sapiens, UniProt O00321 1-342); settings: protein: recombinant; tags: N-terminal GST; dsDNA, one strand shown
T4 sequence: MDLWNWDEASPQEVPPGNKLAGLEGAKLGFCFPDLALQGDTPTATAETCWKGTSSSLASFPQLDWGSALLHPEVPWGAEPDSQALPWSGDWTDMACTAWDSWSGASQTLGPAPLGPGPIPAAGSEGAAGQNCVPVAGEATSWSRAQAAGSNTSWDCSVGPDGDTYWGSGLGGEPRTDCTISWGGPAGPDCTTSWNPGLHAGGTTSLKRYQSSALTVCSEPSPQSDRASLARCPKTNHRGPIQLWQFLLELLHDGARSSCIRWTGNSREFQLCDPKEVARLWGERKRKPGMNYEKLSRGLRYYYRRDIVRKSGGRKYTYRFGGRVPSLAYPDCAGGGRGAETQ
In short: as §1

ELF3 = molecular target: T5, ELF3 (Homo sapiens, UniProt P78545 1-371); settings: protein: recombinant; tags: N-terminal GST; dsDNA, one strand shown
T5 sequence: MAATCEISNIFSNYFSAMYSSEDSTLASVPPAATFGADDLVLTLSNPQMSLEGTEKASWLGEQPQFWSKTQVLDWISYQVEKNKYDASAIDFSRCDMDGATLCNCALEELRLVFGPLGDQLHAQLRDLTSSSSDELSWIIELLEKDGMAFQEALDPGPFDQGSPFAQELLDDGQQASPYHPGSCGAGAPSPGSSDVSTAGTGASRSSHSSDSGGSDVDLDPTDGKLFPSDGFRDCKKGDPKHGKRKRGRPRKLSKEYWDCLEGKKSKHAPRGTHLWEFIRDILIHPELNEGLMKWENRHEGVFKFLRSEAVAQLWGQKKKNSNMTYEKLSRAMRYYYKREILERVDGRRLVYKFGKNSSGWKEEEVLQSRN
In short: as §1

CRX = CRX (Homo sapiens, UniProt O43186 1-299); settings: protein: recombinant; tags: N-terminal GST; dsDNA, one strand shown
In short: as §1

ETV1 = ETV1 (Homo sapiens, UniProt P50549 1-477); settings: protein: recombinant; tags: N-terminal GST; dsDNA, one strand shown
In short: as §1

ERF = molecular target: T6, ERF (Homo sapiens, UniProt P50548 1-548); settings: protein: recombinant; tags: N-terminal GST; dsDNA, one strand shown
T6 sequence: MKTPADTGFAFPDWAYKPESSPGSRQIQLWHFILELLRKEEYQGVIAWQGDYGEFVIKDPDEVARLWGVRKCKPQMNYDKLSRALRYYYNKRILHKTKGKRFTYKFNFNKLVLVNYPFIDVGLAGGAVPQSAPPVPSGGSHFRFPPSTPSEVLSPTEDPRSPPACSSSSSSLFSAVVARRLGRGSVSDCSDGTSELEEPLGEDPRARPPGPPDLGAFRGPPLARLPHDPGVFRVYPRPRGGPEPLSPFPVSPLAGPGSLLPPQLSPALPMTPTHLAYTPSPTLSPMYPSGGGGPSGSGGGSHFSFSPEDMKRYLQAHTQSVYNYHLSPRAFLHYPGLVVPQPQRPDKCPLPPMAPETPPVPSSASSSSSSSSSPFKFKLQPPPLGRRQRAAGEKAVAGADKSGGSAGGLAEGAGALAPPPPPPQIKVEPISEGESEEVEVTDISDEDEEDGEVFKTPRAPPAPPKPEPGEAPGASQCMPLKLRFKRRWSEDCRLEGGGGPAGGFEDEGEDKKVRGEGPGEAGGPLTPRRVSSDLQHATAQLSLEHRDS
In short: as §1

ETV3L = molecular target: T7, ETV3L (Homo sapiens, UniProt Q6ZN32 1-361); settings: protein: recombinant; tags: N-terminal GST; dsDNA, one strand shown
T7 sequence: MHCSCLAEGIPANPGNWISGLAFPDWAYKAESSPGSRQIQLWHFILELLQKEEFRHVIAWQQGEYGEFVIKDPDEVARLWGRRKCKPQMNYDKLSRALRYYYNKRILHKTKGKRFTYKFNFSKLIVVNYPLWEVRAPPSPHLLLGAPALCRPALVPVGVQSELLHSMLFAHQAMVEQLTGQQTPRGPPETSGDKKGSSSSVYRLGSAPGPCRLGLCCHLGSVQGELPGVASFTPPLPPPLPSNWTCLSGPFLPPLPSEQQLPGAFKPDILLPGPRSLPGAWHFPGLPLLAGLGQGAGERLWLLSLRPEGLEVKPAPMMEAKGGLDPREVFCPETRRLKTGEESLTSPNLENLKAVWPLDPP
In short: as §1

ETS2 = molecular target: T8, ETS2 (Homo sapiens, UniProt P15036 1-469); settings: protein: recombinant; tags: N-terminal GST; dsDNA, one strand shown
T8 sequence: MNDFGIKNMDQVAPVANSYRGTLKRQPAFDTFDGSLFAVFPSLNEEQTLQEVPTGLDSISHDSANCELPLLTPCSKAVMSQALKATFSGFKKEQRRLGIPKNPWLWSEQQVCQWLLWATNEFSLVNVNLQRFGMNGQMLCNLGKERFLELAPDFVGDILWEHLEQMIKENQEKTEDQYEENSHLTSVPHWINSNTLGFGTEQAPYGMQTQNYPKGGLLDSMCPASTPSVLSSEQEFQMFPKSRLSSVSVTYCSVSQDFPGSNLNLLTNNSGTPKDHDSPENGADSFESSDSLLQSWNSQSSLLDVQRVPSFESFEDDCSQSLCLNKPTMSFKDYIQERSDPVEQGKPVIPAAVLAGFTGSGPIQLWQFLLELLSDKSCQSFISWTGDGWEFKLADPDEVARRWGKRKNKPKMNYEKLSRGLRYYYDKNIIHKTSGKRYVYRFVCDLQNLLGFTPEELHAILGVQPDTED
In short: as §1

SPDEF = molecular target: T9, SPDEF (Homo sapiens, UniProt O95238 1-335); settings: protein: recombinant; tags: N-terminal GST; dsDNA, one strand shown
T9 sequence: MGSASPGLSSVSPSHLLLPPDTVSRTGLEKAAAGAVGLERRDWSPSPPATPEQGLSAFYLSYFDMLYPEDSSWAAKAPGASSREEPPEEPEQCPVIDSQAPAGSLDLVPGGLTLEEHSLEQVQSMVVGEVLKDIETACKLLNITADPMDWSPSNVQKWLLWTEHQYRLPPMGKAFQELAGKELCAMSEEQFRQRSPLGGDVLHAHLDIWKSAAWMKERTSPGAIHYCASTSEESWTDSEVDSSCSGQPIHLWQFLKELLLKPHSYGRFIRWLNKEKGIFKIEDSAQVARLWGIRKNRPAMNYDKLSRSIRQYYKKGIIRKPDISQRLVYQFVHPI
In short: as §1

ETV7 = molecular target: T10, ETV7 (Homo sapiens, UniProt Q9Y603 1-341); settings: protein: recombinant; tags: N-terminal GST; dsDNA, one strand shown
T10 sequence: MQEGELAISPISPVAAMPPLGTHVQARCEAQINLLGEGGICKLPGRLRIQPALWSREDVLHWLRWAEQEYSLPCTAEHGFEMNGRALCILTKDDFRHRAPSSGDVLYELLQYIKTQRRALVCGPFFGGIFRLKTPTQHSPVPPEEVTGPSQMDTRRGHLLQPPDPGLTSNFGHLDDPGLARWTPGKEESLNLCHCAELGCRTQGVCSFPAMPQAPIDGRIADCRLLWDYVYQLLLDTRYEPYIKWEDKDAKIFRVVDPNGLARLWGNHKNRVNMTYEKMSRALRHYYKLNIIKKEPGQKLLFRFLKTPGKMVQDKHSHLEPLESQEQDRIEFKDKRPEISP
In short: as §1

ELF5 = molecular target: T11, ELF5 (Homo sapiens, UniProt Q9UKW6-2 1-255); settings: protein: recombinant; tags: N-terminal GST; dsDNA, one strand shown
T11 sequence: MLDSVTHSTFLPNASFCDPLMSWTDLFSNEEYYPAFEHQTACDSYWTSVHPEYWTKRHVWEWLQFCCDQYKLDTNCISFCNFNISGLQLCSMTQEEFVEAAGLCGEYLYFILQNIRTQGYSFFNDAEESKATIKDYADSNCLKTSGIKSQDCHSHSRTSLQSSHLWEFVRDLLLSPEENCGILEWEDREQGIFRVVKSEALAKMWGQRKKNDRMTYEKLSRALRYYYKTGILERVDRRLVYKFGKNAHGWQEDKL
In short: as §1

ETV3 = molecular target: T12, ETV3 (Homo sapiens, UniProt P41162-2 1-143); settings: protein: recombinant; tags: N-terminal GST; dsDNA, one strand shown
T12 sequence: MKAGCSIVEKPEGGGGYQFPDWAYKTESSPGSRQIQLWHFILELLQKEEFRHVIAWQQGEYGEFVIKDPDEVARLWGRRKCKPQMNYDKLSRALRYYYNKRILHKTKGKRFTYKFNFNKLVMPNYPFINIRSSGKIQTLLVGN
In short: as §1

ETV6 = ETV6 (Homo sapiens, UniProt P41212 1-452); settings: protein: recombinant; tags: N-terminal GST; dsDNA, one strand shown
In short: as §1

Sequence of ETV6 (P41212 whole entry): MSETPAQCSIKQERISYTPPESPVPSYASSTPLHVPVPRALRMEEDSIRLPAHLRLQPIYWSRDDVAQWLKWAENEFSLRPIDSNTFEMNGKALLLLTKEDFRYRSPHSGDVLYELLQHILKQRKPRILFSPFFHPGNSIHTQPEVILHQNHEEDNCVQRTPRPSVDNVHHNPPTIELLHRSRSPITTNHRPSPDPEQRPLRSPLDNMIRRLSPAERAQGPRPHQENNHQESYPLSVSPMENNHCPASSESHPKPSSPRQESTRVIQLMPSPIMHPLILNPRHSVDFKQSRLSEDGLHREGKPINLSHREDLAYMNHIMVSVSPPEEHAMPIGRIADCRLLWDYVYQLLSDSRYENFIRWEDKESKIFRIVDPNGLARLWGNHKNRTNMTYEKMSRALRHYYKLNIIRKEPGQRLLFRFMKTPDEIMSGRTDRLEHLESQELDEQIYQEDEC
Sequence of ETV1 (P50549 whole entry): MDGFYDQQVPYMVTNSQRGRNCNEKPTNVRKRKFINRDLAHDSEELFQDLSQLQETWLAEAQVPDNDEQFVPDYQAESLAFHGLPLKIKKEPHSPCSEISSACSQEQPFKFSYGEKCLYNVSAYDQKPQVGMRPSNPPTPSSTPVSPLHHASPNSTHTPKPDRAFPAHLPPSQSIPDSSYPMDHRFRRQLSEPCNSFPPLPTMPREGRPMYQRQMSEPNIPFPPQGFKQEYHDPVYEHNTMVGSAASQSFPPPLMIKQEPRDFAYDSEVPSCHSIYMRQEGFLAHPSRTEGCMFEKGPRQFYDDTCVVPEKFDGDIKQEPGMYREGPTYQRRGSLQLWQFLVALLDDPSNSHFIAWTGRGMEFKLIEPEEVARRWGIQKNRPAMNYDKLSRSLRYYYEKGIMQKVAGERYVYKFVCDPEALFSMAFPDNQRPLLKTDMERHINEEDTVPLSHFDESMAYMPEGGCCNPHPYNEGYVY
Sequence of ETV5 (P41161 whole entry): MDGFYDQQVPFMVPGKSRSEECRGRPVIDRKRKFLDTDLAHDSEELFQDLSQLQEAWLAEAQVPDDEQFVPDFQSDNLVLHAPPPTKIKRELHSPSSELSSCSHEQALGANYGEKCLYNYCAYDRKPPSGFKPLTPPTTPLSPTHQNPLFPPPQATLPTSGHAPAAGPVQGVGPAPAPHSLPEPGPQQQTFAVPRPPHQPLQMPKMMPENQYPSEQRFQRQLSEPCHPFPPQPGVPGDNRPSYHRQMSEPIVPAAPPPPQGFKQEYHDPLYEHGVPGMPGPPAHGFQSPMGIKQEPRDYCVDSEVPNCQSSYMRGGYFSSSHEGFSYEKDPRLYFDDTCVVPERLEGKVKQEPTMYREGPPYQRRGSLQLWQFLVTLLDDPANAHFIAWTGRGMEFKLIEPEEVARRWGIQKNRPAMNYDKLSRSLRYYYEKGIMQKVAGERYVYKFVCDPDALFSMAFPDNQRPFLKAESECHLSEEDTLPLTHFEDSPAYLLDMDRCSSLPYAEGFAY
Sequence of CRX (O43186 whole entry): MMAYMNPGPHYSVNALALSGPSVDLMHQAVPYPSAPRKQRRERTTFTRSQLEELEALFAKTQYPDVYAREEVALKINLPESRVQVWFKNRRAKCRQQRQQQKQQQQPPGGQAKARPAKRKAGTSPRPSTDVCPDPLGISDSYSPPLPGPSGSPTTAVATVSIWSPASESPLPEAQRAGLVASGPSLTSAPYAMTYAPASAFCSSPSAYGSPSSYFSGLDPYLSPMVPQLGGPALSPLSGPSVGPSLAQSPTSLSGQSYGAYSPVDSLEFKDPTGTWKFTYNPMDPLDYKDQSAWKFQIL
Sequence of ELF4 (Q99607 whole entry): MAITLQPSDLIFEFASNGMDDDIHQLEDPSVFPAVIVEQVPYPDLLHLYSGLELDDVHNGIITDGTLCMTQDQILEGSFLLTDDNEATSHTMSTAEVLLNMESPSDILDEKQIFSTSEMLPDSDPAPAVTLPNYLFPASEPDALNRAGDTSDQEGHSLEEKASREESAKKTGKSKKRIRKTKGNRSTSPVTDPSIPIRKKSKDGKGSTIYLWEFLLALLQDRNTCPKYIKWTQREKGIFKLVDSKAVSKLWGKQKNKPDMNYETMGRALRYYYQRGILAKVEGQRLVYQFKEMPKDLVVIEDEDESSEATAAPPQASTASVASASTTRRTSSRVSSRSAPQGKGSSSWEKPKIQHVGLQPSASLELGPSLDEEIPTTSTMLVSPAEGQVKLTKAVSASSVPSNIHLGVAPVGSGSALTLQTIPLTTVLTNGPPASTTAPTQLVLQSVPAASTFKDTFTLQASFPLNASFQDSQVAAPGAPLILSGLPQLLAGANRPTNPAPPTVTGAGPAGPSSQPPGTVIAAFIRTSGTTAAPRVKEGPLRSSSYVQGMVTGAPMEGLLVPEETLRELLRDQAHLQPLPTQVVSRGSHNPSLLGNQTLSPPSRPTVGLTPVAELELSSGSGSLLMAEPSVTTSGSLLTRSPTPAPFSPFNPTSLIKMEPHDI
Sequence of HSF1 (Q00613 whole entry): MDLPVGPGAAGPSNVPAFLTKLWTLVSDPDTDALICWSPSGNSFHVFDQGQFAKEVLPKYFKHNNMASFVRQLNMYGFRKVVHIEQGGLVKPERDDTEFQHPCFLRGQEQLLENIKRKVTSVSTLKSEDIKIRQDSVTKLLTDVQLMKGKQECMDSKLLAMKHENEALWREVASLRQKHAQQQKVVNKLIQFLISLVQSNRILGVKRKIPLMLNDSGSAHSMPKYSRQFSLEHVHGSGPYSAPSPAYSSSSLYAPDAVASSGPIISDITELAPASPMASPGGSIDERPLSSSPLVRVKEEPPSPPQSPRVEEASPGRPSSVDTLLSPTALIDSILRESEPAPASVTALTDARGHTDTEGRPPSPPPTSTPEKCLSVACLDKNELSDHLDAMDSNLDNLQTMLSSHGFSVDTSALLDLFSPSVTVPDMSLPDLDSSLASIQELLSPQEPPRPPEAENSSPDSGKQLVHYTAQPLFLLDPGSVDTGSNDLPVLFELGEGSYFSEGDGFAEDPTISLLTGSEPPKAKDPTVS

Sequence	binding signal (FEV)	binding signal (ETV5)	binding signal (HSF1)	binding signal (SPIC)	binding signal (ELF4)	binding signal (ELK4)	binding signal (ETV2)	binding signal (ELF3)	binding signal (CRX)	binding signal (ETV1)	binding signal (ERF)	binding signal (ETV3L)	binding signal (ETS2)	binding signal (SPDEF)	binding signal (ETV7)	binding signal (ELF5)	binding signal (ETV3)	binding signal (ETV6)
CTGTTA	1.25 fold enrichment (6-mer frequency, TF over GST control)	1.2 fold enrichment (6-mer frequency, TF over GST control)	1.16 fold enrichment (6-mer frequency, TF over GST control)	1.28 fold enrichment (6-mer frequency, TF over GST control)	1.37 fold enrichment (6-mer frequency, TF over GST control)	1.4 fold enrichment (6-mer frequency, TF over GST control)	1.35 fold enrichment (6-mer frequency, TF over GST control)	1.32 fold enrichment (6-mer frequency, TF over GST control)	1.16 fold enrichment (6-mer frequency, TF over GST control)	1.23 fold enrichment (6-mer frequency, TF over GST control)	1.28 fold enrichment (6-mer frequency, TF over GST control)	1.23 fold enrichment (6-mer frequency, TF over GST control)	1.26 fold enrichment (6-mer frequency, TF over GST control)	1.32 fold enrichment (6-mer frequency, TF over GST control)	1.12 fold enrichment (6-mer frequency, TF over GST control)	1.37 fold enrichment (6-mer frequency, TF over GST control)	1.31 fold enrichment (6-mer frequency, TF over GST control)	1.26 fold enrichment (6-mer frequency, TF over GST control)
AATGGC	1.52 fold enrichment (6-mer frequency, TF over GST control)	1.42 fold enrichment (6-mer frequency, TF over GST control)	1.28 fold enrichment (6-mer frequency, TF over GST control)	1.61 fold enrichment (6-mer frequency, TF over GST control)	1.29 fold enrichment (6-mer frequency, TF over GST control)	1.52 fold enrichment (6-mer frequency, TF over GST control)	1.26 fold enrichment (6-mer frequency, TF over GST control)	1.55 fold enrichment (6-mer frequency, TF over GST control)	1.26 fold enrichment (6-mer frequency, TF over GST control)	1.44 fold enrichment (6-mer frequency, TF over GST control)	1.25 fold enrichment (6-mer frequency, TF over GST control)	1.3 fold enrichment (6-mer frequency, TF over GST control)	1.39 fold enrichment (6-mer frequency, TF over GST control)	1.29 fold enrichment (6-mer frequency, TF over GST control)	1.32 fold enrichment (6-mer frequency, TF over GST control)	1.44 fold enrichment (6-mer frequency, TF over GST control)	1.41 fold enrichment (6-mer frequency, TF over GST control)	1.51 fold enrichment (6-mer frequency, TF over GST control)
